# From PubChem BioAssay (EPA / NIEHS)
# Inconclusive results are not listed. Calls of active or inactive are those of the source. How the source made its calls: active means hit-call score of the fitted dose curve at least 0.9, where 1 is the maximum; inconclusive means response in the unintended direction; inactive means score below 0.9.
# How the values were obtained:
# [1] = target: rat Histamine Receptor (H3), Hrh3 (gene 85268) (UniProt Q9QYN8); test: NVS_GPCR_rH3: NovaScreen (NVS) G Protein-Coupled Receptor Assay for rat Histamine Receptor (H3) (AID 2283303)
# How it was run: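 Rat forebrain membranes incubated 1 h with compound; radioligand displacement measured by filter-based scintillation counting. Single-concentration duplicates at 25 µM, then concentration-response up to 50 µM, relative to DMSO.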
# [2] = target: Metabotropic glutamate receptor 1 (Rattus norvegicus) (UniProt P23385); test: NVS_GPCR_rmMGluR1: NovaScreen (NVS) G Protein-Coupled Receptor Assay for rat Glutamate Metabotropic Receptor 1 (MGluR1) (AID 2283305)
# How it was run: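 Rat cerebellum membrane preparation, radioligand displacement binding read by filter-based scintillation counting 1 hour after dosing. Initial duplicate single-point screen at 25 uM, then concentration-response up to 50 uM; loss of signal versus DMSO baseline scored.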
# [3] = target: rat Glutamate Metabotropic Receptor 5 (MGluR5), Grm5 (gene 24418) (UniProt P31424); test: NVS_GPCR_rmMGluR5: NovaScreen (NVS) G Protein-Coupled Receptor Assay for rat Glutamate Metabotropic Receptor 5 (MGluR5) (AID 2283307)
# Experimental: NVS_GPCR_rmMGluR5 is a biochemical, single-readout assay that uses extracted gene-proteins from Rat whole brain in a tissue-based cell-free assay. Measurements were taken 1.5 hours after chemical dosing in a 48-well plate.NVS_GPCR_rmMGluR5 is one of one assay component(s) measured or calculated from the NVS_GPCR_rmMGluR5 assay. It is designed to make measurements of radioligand binding, a form of binding reporter, as detected with scintillation counting signals by Filter-based radiodetection technology.Data from the assay component NVS_GPCR_rmMGluR5 was analyzed into 1 assay endpoint. This assay endpoint, NVS_GPCR_rmMGluR5, was analyzed in the positive analysis fitting direction relative to DMSO as the negative control and baseline of activity. Using a type of binding reporter, loss-of-signal activity can be used to understand changes in the binding as they relate to the gene Grm5. Furthermore, this assay endpoint can be referred to as a primary readout, because the performed assay has only produced 1 assay endpoint. To generalize the intended target to other relatable targets, this assay endpoint is annotated to the gpcr intended target family, where the subfamily is metabotropic glutamate receptor. […]
# Sequence of rat Histamine Receptor (H3), Hrh3 (gene 85268) (Q9QYN8 whole entry, looked up): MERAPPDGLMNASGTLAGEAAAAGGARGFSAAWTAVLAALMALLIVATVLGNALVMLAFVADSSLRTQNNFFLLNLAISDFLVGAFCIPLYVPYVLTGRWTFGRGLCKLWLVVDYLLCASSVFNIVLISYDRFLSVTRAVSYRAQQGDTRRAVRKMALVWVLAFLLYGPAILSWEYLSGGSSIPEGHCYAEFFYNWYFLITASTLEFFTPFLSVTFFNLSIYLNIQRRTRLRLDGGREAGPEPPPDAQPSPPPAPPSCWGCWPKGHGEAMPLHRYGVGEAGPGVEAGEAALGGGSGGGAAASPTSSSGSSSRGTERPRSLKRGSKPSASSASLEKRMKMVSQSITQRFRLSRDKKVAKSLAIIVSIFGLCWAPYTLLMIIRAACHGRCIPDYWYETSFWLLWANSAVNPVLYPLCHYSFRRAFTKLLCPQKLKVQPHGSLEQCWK
# Sequence of Metabotropic glutamate receptor 1 (Rattus norvegicus) (P23385 whole entry, looked up): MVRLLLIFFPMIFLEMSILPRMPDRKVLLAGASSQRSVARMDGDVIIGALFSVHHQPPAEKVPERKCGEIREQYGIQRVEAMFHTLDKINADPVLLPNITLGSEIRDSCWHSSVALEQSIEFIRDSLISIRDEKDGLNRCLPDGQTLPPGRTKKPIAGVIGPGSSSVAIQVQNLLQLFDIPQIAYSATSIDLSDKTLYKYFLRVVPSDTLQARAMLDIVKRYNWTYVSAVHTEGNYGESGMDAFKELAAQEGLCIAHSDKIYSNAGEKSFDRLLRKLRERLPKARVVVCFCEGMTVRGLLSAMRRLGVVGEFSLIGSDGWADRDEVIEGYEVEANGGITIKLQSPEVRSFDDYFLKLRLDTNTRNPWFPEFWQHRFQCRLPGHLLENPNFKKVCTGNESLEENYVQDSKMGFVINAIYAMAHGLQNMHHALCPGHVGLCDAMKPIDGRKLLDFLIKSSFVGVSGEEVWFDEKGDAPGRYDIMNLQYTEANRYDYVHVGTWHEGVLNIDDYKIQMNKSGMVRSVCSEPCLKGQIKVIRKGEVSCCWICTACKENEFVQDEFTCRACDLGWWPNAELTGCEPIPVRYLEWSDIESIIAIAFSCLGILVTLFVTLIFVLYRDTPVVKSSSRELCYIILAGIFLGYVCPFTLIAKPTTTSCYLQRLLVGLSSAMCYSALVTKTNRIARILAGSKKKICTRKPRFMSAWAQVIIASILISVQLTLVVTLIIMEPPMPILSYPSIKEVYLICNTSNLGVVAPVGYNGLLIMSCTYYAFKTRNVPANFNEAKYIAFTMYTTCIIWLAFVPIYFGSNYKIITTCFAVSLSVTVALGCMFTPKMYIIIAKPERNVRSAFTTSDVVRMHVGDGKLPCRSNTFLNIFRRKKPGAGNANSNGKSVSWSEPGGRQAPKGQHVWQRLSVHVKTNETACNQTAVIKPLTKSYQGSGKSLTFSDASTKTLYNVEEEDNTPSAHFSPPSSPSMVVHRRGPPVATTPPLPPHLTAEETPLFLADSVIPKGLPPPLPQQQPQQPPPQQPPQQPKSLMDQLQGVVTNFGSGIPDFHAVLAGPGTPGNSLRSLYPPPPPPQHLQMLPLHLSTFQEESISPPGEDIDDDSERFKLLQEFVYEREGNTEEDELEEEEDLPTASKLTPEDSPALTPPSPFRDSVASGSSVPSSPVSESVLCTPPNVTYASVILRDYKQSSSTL
# Sequence of rat Glutamate Metabotropic Receptor 5 (MGluR5), Grm5 (gene 24418) (P31424 whole entry, looked up): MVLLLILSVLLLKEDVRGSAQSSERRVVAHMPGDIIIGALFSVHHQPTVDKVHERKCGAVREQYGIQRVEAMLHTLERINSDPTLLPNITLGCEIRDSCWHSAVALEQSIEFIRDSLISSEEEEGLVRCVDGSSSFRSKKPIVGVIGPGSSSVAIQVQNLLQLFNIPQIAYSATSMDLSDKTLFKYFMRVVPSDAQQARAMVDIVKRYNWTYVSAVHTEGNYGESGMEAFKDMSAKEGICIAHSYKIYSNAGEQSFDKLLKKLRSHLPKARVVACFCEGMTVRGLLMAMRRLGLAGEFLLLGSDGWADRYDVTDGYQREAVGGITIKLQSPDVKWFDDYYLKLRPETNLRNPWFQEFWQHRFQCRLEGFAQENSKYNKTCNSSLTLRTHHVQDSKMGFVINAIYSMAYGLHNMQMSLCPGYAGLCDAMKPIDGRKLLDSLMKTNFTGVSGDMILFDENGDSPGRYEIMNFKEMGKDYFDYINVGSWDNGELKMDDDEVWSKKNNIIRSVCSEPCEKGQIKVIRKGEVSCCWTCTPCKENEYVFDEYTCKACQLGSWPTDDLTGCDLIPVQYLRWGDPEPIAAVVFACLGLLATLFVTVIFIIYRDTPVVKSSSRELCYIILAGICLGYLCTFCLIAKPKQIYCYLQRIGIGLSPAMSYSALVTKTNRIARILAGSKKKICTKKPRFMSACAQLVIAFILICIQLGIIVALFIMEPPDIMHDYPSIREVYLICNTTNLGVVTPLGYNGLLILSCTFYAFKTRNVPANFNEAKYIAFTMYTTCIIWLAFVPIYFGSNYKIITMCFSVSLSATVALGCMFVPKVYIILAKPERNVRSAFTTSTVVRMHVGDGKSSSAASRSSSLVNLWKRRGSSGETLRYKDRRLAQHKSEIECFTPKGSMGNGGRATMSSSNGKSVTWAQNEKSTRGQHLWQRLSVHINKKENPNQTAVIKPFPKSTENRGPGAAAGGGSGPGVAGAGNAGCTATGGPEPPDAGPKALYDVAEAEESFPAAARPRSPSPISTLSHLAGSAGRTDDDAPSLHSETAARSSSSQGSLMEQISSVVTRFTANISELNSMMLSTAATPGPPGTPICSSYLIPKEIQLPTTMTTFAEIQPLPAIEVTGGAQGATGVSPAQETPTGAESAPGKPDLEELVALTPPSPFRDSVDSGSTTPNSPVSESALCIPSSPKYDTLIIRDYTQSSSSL
structure (smiles),measurement,setting,value
Cc1nccn1-c1ccc(Sc2cccc(C3(C(N)=O)CCOCC3)c2)cc1,AC50,[1],25 µM (active)
CCN(CC)C(=S)SSC(=S)N(CC)CC,AC50,[1],16.2 µM (active)
CCCCCCCCCC,outcome,[2],inactive
CCCCN1C(=O)[C@@H]([C@H](O)C2CCCCC2)NC(=O)C12CCN(Cc1ccc(Oc3ccc(C(=O)O)cc3)cc1)CC2,AC50,[2],9.81 µM (active)
CC[C@H](C)C(=O)O[C@H]1C[C@H](O)C=C2C=C[C@H](C)[C@H](CC[C@@H](O)C[C@@H](O)CC(=O)O)[C@H]21,outcome,[3],inactive
